3CLpro inhibitor: SARS-CoV 3CLpro protease inhibition. P0C6X7. recombinant SARS-CoV 3CLpro, quenched FRET peptide cleavage. inhibition, % at 6 µM. 0.14% of 290,000 active. AID 1706; in the data active = inhibition above about 12%
Mtb BioA inh: BioA (M. tuberculosis) enzyme inhibition | inhibition, % at 9.99 µM | 0.096% of 360,000 active | AID 602481 | purified M. tuberculosis BioA enzyme, plate reader; in the data active = inhibition above about 40%; inconclusive = no clear call, values can overlap the other calls
Mtb FBA inh: Mtb fructose-bisphosphate aldolase inhibition; P9WQA3; purified M. tuberculosis FBA, fluorescence read-out; inhibition, % at 1 µM; 2.3% of 360,000 active; AID 588726; in the data active = inhibition above about 27%;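 note: 0% = vehicle and 100% = reference inhibitor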
Target sequence (P9WQA3 whole entry, looked up): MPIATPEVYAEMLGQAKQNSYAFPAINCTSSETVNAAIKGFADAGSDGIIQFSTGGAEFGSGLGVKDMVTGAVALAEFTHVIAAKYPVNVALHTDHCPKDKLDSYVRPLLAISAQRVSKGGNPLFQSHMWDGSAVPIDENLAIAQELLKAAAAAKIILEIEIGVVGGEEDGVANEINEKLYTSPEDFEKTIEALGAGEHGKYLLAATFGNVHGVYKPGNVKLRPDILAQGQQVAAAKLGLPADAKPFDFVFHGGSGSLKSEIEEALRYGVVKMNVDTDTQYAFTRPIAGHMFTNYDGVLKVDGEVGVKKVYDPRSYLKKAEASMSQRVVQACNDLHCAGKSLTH
FadD28 binding: M. tuberculosis FadD28 bisubstrate binding inhibition. FadD28 bisubstrate probe binding, fluorescence polarization. 0.22% of 360,000 active. inhibition, % at 12.5 µM; in the data active = inhibition above about 8.5%, passing the limit was not always enough; inconclusive = no clear call, values can overlap the other calls
GDH-TPI inh: counter-screen for M. tuberculosis FBA inhibitors: GDH-TPI coupled enzymes | 1.2% of 360,000 active | inhibition, % at 4.8 µM | GDH-TPI coupled enzyme counterscreen, NADH absorbance; in the data active = inhibition above about 30%;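 note: 0% = DMSO wells and 100% = wells lacking the enzyme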
* marks the source's active call; other numbers are inactive results. Shown are actives, neighbours in structure and some others; about 3.1% of the full set was active somewhere.

Results for CCN(CC)Cc1c(O)ccc2cc(-c3nc4ccccc4n3C)c(=O)oc12 ?
3CLpro inhibitor: 0; Mtb BioA inh: -2; Mtb FBA inh: active; FadD28 binding: 2; GDH-TPI inh: 12

What do the screens show for `O=C(NC1CC2CCCC(C1)N2CC(=O)N1CCCc2ccccc21)C1CCCCC1` (stereo not given)?
3CLpro inhibitor: 0; Mtb BioA inh: 1; Mtb FBA inh: 191*; FadD28 binding: 0; GDH-TPI inh: 10

What do the screens show for `CC(C)C(=O)Nc1ccc(C(=O)NNC(=S)NC(=O)c2ccccc2[N+](=O)[O-])cc1`?
3CLpro inhibitor: 0; Mtb BioA inh: 1; Mtb FBA inh: 0; FadD28 binding: -1; GDH-TPI inh: 9

How did NC(=S)N/N=C1\CC(c2ccc3c(c2)OCCCO3)Oc2ccc(F)cc21 (stereo not given) do in these assays?
3CLpro inhibitor: 4; Mtb BioA inh: 0; Mtb FBA inh: 0; FadD28 binding: -6; GDH-TPI inh: 45*

What do the screens show for `CC(=O)N(C)c1ccc(N=Nc2ccc3ncccc3c2)cc1`?
Mtb BioA inh: -1; Mtb FBA inh: 4; FadD28 binding: 0; GDH-TPI inh: 56*

How did CN(C)c1ccc(C2/C(=C(/O)c3ccccc3)C(=O)C(=O)N2CCCC(=O)O)cc1 (stereo not given) do in these assays?
3CLpro inhibitor: -1; Mtb BioA inh: -2; Mtb FBA inh: -2; FadD28 binding: -1; GDH-TPI inh: 31*

How did C=CCS(=O)(=O)N1CCCC(N2CCN(c3ccccc3OC)CC2)C1 (stereo not given) do in these assays?
3CLpro inhibitor: 3; Mtb BioA inh: 0; Mtb FBA inh: 2; FadD28 binding: -1; GDH-TPI inh: -3

How did CC(=O)c1ccc(N2CCN(S(=O)(=O)c3ccc4c(c3)C(Cl)(Cl)C(=O)N4)CC2)cc1 do in these assays?
Mtb BioA inh: 8; Mtb FBA inh: 0; FadD28 binding: -2; GDH-TPI inh: 32*

How did CNc1cncc(-c2cccc(C(=O)NCCN(C)C)c2)n1 do in these assays?
Mtb BioA inh: 1; Mtb FBA inh: 121*; FadD28 binding: -4; GDH-TPI inh: 15

How did Cc1cccn2c(=O)c3cc(C#N)c(=NC(=O)c4ccncc4)n(CCCOC(C)C)c3nc12 do in these assays?
3CLpro inhibitor: 6; Mtb FBA inh: 11; FadD28 binding: -1; GDH-TPI inh: 5

What do the screens show for `C[C@@H]1CCCCO[C@H](CN(C)S(C)(=O)=O)[C@@H](C)CN([C@@H](C)CO)C(=O)c2cc(NS(=O)(=O)c3cn(C)cn3)ccc2O1`?
Mtb BioA inh: 4

How did COc1cc(NC(=O)CCl)ccc(=O)c1 do in these assays?
Mtb BioA inh: 1; Mtb FBA inh: 3; FadD28 binding: -2; GDH-TPI inh: 42*

How did CCOC(=O)c1ccc(N=NN(C)C)cc1 do in these assays?
3CLpro inhibitor: 0; Mtb FBA inh: 0; FadD28 binding: 0; GDH-TPI inh: 36*

Results for CCOC(=O)c1c(-c2ccccc2)cn2ccccc12 ?
3CLpro inhibitor: -6; Mtb BioA inh: 0; Mtb FBA inh: 168*; FadD28 binding: -4; GDH-TPI inh: 11

Results for Cc1onc(-c2ccccc2)c1C(=O)NNC(=S)NC(=O)/C=C/c1cccs1 ?
3CLpro inhibitor: -2; Mtb BioA inh: -1; Mtb FBA inh: 0; FadD28 binding: 0; GDH-TPI inh: 63*

What do the screens show for `O=C(Cc1ccncc1)N1CC[C@@H]2[C@H](CO)Nc3ccc(Br)cc3[C@@H]21`?
Mtb BioA inh: 16

What do the screens show for `O=C(C1CCCC1)N1CCCCN2[C@@H](CO)[C@H](c3ccc(C#CC4CC4)cc3)[C@@H]2C1`?
Mtb BioA inh: 0

Results for CC(C)NC(=O)N(C)C[C@H]1Oc2c(cccc2N(C)C)C(=O)N([C@@H](C)CO)C[C@H]1C ?
Mtb BioA inh: -1

Results for COc1ccc(CN2C(=O)NC(=O)/C(=C/c3ccc([N+](=O)[O-])s3)C2=O)cc1 ?
3CLpro inhibitor: 3; Mtb BioA inh: 8; Mtb FBA inh: -6; FadD28 binding: 33*; GDH-TPI inh: 31*

Results for COc1ccc(-c2cc(=Nc3ccccc3)c3cc(C)ccc3o2)cc1 ?
3CLpro inhibitor: 2; Mtb BioA inh: 22; Mtb FBA inh: active; FadD28 binding: -5; GDH-TPI inh: -1

How did O=C1OC(c2ccc(Br)cc2)=N/C1=C\N1CC2CC(C1)c1cccc(=O)n1C2 (stereo not given) do in these assays?
3CLpro inhibitor: 1; Mtb BioA inh: 5; Mtb FBA inh: -4; FadD28 binding: -4; GDH-TPI inh: 56*

Results for CN1C(=O)SC(Nc2cccc3ccccc23)C1=O (stereo not given) ?
3CLpro inhibitor: -2; Mtb BioA inh: 1; Mtb FBA inh: 5; FadD28 binding: -1; GDH-TPI inh: -7

How did CCCC#Cc1ccc2c(c1)O[C@@H](CN(C)C(=O)c1cnccn1)[C@@H](C)CN([C@@H](C)CO)S2(=O)=O do in these assays?
Mtb BioA inh: 1

How did Oc1ccc(C=NNc2nc3ccccc3s2)c(O)c1 do in these assays?
Mtb BioA inh: -1; Mtb FBA inh: -1; FadD28 binding: 6; GDH-TPI inh: 32*

Results for COC(=O)CNC(=O)CSc1nc2sccc2c(=O)n1-c1ccccc1 ?
3CLpro inhibitor: 3; Mtb BioA inh: 1; Mtb FBA inh: 2; FadD28 binding: -2; GDH-TPI inh: -4

How did CO[C@H]1CN(C)C(=O)c2cc(NC(=O)C3CCC3)ccc2OC[C@H](C)N(Cc2ccncc2)C[C@@H]1C do in these assays?
Mtb BioA inh: -2

Results for CC(=O)c1ccc2noc(-c3ccccc3)c2c1 ?
3CLpro inhibitor: -6; Mtb BioA inh: 0; Mtb FBA inh: 1; FadD28 binding: -1; GDH-TPI inh: 3

What do the screens show for `O=C(Nc1nc2cc3c(cc2s1)OCCO3)c1cccc(N2C(=O)CCC2=O)c1`?
3CLpro inhibitor: 1; Mtb BioA inh: -5; Mtb FBA inh: 4; FadD28 binding: -1; GDH-TPI inh: 31*

Results for COc1cc(Cn2c3ccc(NC(=O)CC(C)(C)C)cc3c(=O)n2C)ccc1F ?
Mtb BioA inh: 0; Mtb FBA inh: 178*; FadD28 binding: -2; GDH-TPI inh: 18

How did Cc1c(CC(=O)O)c(=O)oc2cc(OCc3nn[nH]n3)ccc12 do in these assays?
3CLpro inhibitor: 1; Mtb BioA inh: -1; Mtb FBA inh: active; FadD28 binding: -1; GDH-TPI inh: 11

Results for Cc1cc(=O)oc2cc(OCCCN3C(=O)c4ccccc4C3=O)ccc12 ?
3CLpro inhibitor: 2; Mtb BioA inh: 0; Mtb FBA inh: 1; FadD28 binding: -4; GDH-TPI inh: 13

How did O=C(N[C@H]1CC[C@@H](CCn2cc(-c3ccccc3)nn2)O[C@@H]1CO)c1cnccn1 do in these assays?
Mtb BioA inh: -1

Screening data (PubChem)
